Bioassay records as filed in PubChem.
HSV augment: increases HSV replication in cells; HSV replication augmentation in cells, fold increase; maximum fold increase; 220,000 compounds, 0.005% hits; in the data active = maximum fold increase above about 1.5; tested in PC3 cells
zVAD death inh: blocks zVAD induced death of L929 cells; L929 zVAD necroptosis rescue, ATP luminescence, 24 h; with zVAD 60 µM; 220,000 compounds, 0.38% hits; viability rescue, % at 10 µM;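 active = activation, scaled between plate controls, above about 75%, limit read from the data; inactive = activation under that limit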;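 also: 0% = zVAD with DMSO and 100% = DMSO alone without zVAD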
TNF necrop inh: blocks TNF-alpha induced death of Jurkat FADD-/- cells; 220,000 compounds, 0.068% hits; Jurkat FADD-/- TNF necroptosis rescue, ATP luminescence, 24 h; 0 = TNF only, 100 = no-TNF cells; activation (protection from cell death), % at 10 µM; AID 463075;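 active = activation, meaning protection from cell death, of at least 50% relative to plate controls; inactive = activation below 50%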;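 also: necroptosis triggered by 40 ng/mL TNF-alpha added together with compound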
Wee1 stabilizer: human Wee1 degradation inhibition, primary screen. HeLa Luc-Wee1K328M stability, luciferase luminescence; 100% = proteasome inhibitor MG132 effect. AID 1321. P30291. 220,000 compounds, 1.2% hits. reporter increase, % at 5 µM;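 active = activation above the mean of all tested compounds plus 3 SD, set per screening run, cut at about 8.8% in these data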;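 also: cells exposed to compound for 20 h before luminescence read; 0% = DMSO alone and 100% = MG132 at 30 µM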
Target sequence (P30291 whole entry K328M): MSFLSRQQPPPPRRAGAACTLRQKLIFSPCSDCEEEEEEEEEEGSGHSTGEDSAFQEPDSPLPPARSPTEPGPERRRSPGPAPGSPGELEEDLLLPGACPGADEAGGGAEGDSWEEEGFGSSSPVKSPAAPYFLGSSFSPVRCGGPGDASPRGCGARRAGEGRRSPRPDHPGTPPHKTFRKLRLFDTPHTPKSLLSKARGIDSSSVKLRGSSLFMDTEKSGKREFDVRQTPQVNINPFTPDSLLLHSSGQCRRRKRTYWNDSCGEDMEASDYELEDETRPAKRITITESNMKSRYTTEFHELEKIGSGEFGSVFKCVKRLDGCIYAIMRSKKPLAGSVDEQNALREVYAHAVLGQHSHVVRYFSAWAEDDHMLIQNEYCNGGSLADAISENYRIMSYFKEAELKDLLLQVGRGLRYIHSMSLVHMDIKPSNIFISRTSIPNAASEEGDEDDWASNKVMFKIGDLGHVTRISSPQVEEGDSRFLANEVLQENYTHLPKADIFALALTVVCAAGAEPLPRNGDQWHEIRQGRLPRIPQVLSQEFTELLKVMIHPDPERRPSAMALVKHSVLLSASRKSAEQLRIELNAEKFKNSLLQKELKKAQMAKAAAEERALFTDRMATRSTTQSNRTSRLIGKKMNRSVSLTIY
V-ATPase pH: regulators of yeast V-ATPase proton transport. S. cerevisiae, pHLuorin cytosolic pH fluorescence. 350,000 compounds, 0.37% hits. AID 504577. response, % at 10 µM; in the data active = response mostly above about 7.3%, no sharp cut-off; inactive = mostly below about 5.4%; also: actives read high
Wee1 stab conf: confirmation of human Wee1 degradation inhibitors; HeLa Luc-Wee1K328M degradation, luminescence; vehicle 0%, proteasome-blocked wells 100%; AID 1410; shares compounds with Wee1 stabilizer; activation, % at 5 µM; 1,100 compounds, 4% hits; in the data active = activation above about 8.9%
Starred values were filed as active, the others as inactive; i = inactive; x = not tested or not shown. Most compounds without a hit are left out; they make up all but 1.4% or so of the library.

SMILES	HSV augment	zVAD death inh	TNF necrop inh	Wee1 stabilizer	V-ATPase pH	Wee1 stab conf
CCCCOC(=O)Cn1c(-c2ccccc2)nc2ccccc2c1=O	i	-1	2	-1	2	x
COC(=O)C(CC(C)C)NC(=O)c1cccs1 (stereo not drawn)	i	-1	0	-2	-1	x
O=C(N/N=C/C1=Cc2ccccc2OC1)c1ccncc1	i	0	-1	13*	-5	-1
CCOC(=O)c1cccc(N2C(=O)C3C4C=CC(CC4)C3C2=O)c1 (stereo not drawn)	x	x	x	x	0	x
CC(=O)Oc1ccc(-c2cccc(C(=O)OCC(=O)N(C)c3ccccc3)c2)cc1	i	37	11	4	2	x
C=C(C)CSc1nnc(-c2cc(OC)c(OC)c(OC)c2)n1N	i	1	0	1	0	x
Cc1cccc(-n2cc(-c3ccccc3)c3c(NN4CCOCC4)ncnc32)c1	i	0	1	24*	6	1
CCCCNS(=O)(=O)c1ccc2nc(-c3cccnc3)cc(C(=O)NC(C)CC)c2c1 (stereo not drawn)	x	x	-2	0	0	x
CC(C)[C@H](NC(=O)N1CCn2c1nc1ccccc12)C(=O)NCC1CCCO1 (stereo partly drawn)	x	x	x	x	-3	x
O=C(Nc1ccc2c(c1)oc1ccccc12)c1ccc2c(c1)OCO2	i	1	-2	3	3	x
CN(C)c1ccc(C(CNS(=O)(=O)c2ccc(F)c(F)c2)c2c[nH]c3ccccc23)cc1 (stereo not drawn)	i	3	2	11*	0	0
Cc1ccccc1-n1cnnc1SCC(=O)Nc1cccnc1Cl	i	0	-1	15*	1	0
CN(C)CCCNC(=O)c1cc(C(=O)c2c(Cl)cccc2Cl)c[nH]1	x	x	x	x	-6	x
O=C(CCNC(=O)c1ccccc1Cl)Nc1cc(S(=O)(=O)N2CCOCC2)ccc1N1CCCC1	i	0	3	-3	0	x
COc1ccc(S(=O)(=O)NCc2ccccn2)cc1NC(=O)c1ccccc1F	x	x	x	x	7	x
S=c1[nH]nc(-c2ccco2)n1/N=C/c1ccc(Cl)cc1	i	2	1	13*	0	0
Cc1ccc(O)c(C(CC(=O)NCc2ccco2)c2ccccc2)c1 (stereo not drawn)	i	0	0	11*	-1	2
CCOC(=O)c1[nH]c(C)c(CN(C(C)=O)c2ccc(OCC)cc2)c1C	i	-1	-3	13*	-2	1
CCSc1nn2c(=O)c3ccccc3nc2s1	i	-1	1	15*	-1	1
CCN1C(=O)c2cccc3c(NC(=O)c4ccc(S(=O)(=O)N(C)C)cc4)ccc1c23	i	23	-7	11*	0	5
Cc1ccc(/C=C/C(=O)NCCCc2ccccc2)cc1	i	1	2	19*	-2	-1
O=C(CSc1nc2ccccc2[nH]1)c1ccco1	i	0	-3	4	1	x
CCCCN(C)Cc1cc(=O)oc2cc3c(cc12)CCCC3	i	0	1	0	-5	x
CCOc1ccc(N(CC(=O)NCCc2ccccc2)C(=O)CCC(=O)Nc2cc(C)ccn2)cc1	x	x	x	x	4	x
CN(C)C(=O)CSc1ccccc1C(=O)OCC(=O)NC1CC1	x	x	x	x	0	x
SMILES	HSV augment	zVAD death inh	TNF necrop inh	Wee1 stabilizer	V-ATPase pH	Wee1 stab conf
COc1ccc(NC(=O)NC2(C)CCS(=O)(=O)C2)cc1 (stereo not drawn)	x	x	x	x	0	x
CCCS(=O)(=O)N1CCN(S(=O)(=O)c2ccccc2[N+](=O)[O-])CC1	i	0	1	11*	x	-1
Cc1cc(Cl)ccc1OC(C)C(=O)NCCCn1ccnc1 (stereo not drawn)	i	2	1	0	0	x
Cc1ccc(NC(=O)CN(C)C(=O)CCSc2ccc(F)cc2)cc1	x	x	x	x	-3	x
COC(=O)c1ccccc1NC(=O)C(C)Oc1ccccc1 (stereo not drawn)	i	0	-2	17*	-1	2
CN1CCN(C(=S)c2cn(Cc3cccc(F)c3)c3ccccc23)CC1	i	0	1	0	1	x
CCOC(=O)c1cccc(NC(=O)c2ccc(NC(=O)C3CCCO3)cc2)c1 (stereo not drawn)	x	x	x	x	3	x
O=C(OCC1OC(n2cnc3c(N(C(=O)c4ccccc4)C(=O)c4ccccc4)ncnc32)C(O)C1F)c1ccccc1 (stereo not drawn)	i	0	-3	11*	3	0
CCCCS(=O)(=O)/C=C\C=C/S(=O)(=O)CCCC	x	22	-12	19*	2	12*
COc1cccc(C(=O)NC(=S)NCc2ccco2)c1	i	0	-1	14*	-2	0
COc1ccc(C2c3ccc(O)cc3Oc3ncn(Cc4ccccc4)c(=N)c32)cc1OC (stereo not drawn)	i	-1	-5	19*	-4	0
CCCCOc1ccc(-c2[nH]ncc2C=O)cc1	i	4	1	15*	-1	5
Nc1ccc(Nc2ccccc2N)cc1	i	9	-17	0	0	x
COc1cccc(/C=N/NC(=O)CN(C2=NS(=O)(=O)c3ccccc32)c2ccccc2)c1	i	1	3	12*	0	0
COc1ccc(C2c3ccc(O)cc3Oc3ncn4nc(-c5ccccn5)nc4c32)cc1 (stereo not drawn)	i	0	1	11*	-7	0
O=C(c1ccc(Br)o1)N1CCc2ccccc21	i	14	-3	13*	x	7
COc1ccc(CCC(=O)Nc2sccc2C#N)cc1	i	2	2	12*	x	0
COC(=O)c1ccc(/C=N/Nc2nc(-c3ccc(C)cc3)cs2)cc1	i	1	1	-1	1	x
COc1ccccc1NC(=O)c1csc2c1CCCC2	i	1	-4	0	-3	x
CCC(C)(C)NC(=O)C(c1ccccn1)N(C(=O)c1csnn1)c1ccc(C)c(C)c1 (stereo not drawn)	i	1	0	-2	5	x
COc1cc(-c2nc3ccccn3c2/N=C/c2ccccc2)ccc1O	i	0	-6	68*	1	1
COc1ccc(-c2noc(CN(C)Cc3ccc(C)o3)n2)cc1	i	1	0	12*	-1	3
O=S(=O)(NCCN1CCOCC1)c1cccc(C(F)(F)F)c1	x	x	x	x	9	x
COc1ccc(C(=O)C2CCCN(C(=O)CSC)C2)cc1OC (stereo not drawn)	x	x	x	x	8	x
Cc1ccc2nc(-c3ccc(NC(=O)COC(=O)c4cncc(Br)c4)cc3)sc2c1	i	1	-1	15*	1	-3
Cc1ccc2c3c(c(SCC(=O)Nc4nonc4C)nc2c1)CCCC3	i	2	2	13*	0	2
